Rows were chosen to be rich in hits. Some 3.5% of all compounds tested hit in one or more screens of this group.
GPR151 activ – activators of human GPR151, primary screen, cell-based, PathHunter beta-arrestin, luminescence; G-protein coupled receptor 151 (Homo sapiens), Q8TDV0; PathHunter beta-arrestin GPR151 cells; activation, % at 11.2 µM; 1% of 650,000 active; in the data active = activation above about 4.9%
Target sequence (Q8TDV0 whole entry, looked up): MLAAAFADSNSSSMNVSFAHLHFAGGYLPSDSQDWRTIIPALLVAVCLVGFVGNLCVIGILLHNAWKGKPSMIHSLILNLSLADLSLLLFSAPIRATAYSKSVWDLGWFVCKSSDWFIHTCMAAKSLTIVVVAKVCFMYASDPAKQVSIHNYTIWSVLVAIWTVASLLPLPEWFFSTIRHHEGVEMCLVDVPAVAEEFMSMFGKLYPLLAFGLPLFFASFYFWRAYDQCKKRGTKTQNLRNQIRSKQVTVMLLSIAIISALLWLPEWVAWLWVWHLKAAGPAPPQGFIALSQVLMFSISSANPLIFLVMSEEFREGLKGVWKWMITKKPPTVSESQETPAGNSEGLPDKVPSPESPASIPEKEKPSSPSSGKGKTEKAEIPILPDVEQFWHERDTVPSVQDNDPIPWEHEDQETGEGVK
TEAD-YAP block – TEAD-YAP interaction inhibition, primary screen, TEAD-YAP interaction inhibitor project, luminescence, HEK-TIYL cells. AID 1259422, 2018. inhibition, % at 9.12 µM. TEAD-Gal4/YAP UAS-luciferase luminescence. 1.4% of 640,000 active; in the data active = inhibition above about 32%
FBW7 activator – FBW7 E3 ligase activators, primary screen, biochemical, AlphaScreen, human. 0.13% of 650,000 active. AlphaScreen FBW7–phospho-cyclin E peptide binding, activator screen. F-box/WD repeat-containing protein 7 (Homo sapiens), Q969H0. AID 1259310, 2017. normalized activity (activation), % at 26.1 µM; in the data active = normalized activity above about 1.9%;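 note: purified mutant Fbw7 with reduced substrate affinity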
MITF inh – MITF inhibitors, primary screen, biochemical, AlphaScreen, human | Microphthalmia-associated transcription factor (Homo sapiens), O75030 | AlphaScreen MITF homodimerization, bead proximity signal | inhibition, % at 2.6 µM | 0.91% of 650,000 active; in the data active = inhibition above about 50%
Numbers stand for hits; i = inactive.

SMILES	GPR151 activ	TEAD-YAP block	FBW7 activator	MITF inh
C=CCNC(=S)N/N=C/c1sc(N2CCOCC2)nc1-c1ccccc1	i	i	i	i
CCCCn1c(=S)[nH]c2ccccc21	i	i	2.0	i
C=CCNC(=O)c1cc2c(=O)n3cccc(C)c3nc2n(C(C)C)c1=N	i	i	i	i
Cc1ccc(N2C(=O)c3ccccc3C2O)nc1 (stereo not drawn)	i	78	i	i
COc1ccc2[nH]c3c(c2c1)CCNC3=O	i	45.9	i	i
COC(=O)c1ccccc1NC(=O)NNC(=O)C(C)n1cc([N+](=O)[O-])c(OC)n1 (stereo not drawn)	i	i	i	i
COc1cccc(C2C=C(c3ccc(C)cc3)Nc3ncnn32)c1 (stereo not drawn)	i	54	i	i
COc1ccc(Br)cc1C1CC(=O)c2c(ccc3ccccc23)N1 (stereo not drawn)	i	37	i	i
CCOc1ccc(NC(=O)C2=C(C)NC(=O)NC2c2ccc(Cl)cc2Cl)cc1 (stereo not drawn)	i	40	i	i
CCN(CC)c1ccc2cc(/C(N)=N/NC(C)=O)c(=O)oc2c1	i	41.3	i	i
N#Cc1ccc(NC(=O)Nc2cccn(Cc3ccccc3)c2=O)cc1	i	i	i	i
O=C1c2ccccc2C(=O)C1(Nc1ccc(OCc2ccccc2Cl)cc1)c1ccccc1	i	32.4	i	i
CC(C)N(CCNc1nc(Nc2ccnn2C)nc2c1ncn2-c1ccsc1)C(C)C	i	35	i	i
CC(NC(=O)NCc1ccc(F)cc1)(C(F)(F)F)C(F)(F)F	i	i	i	i
O=C(NCCN1CCNCC1)c1cc(C2COc3ccccc3O2)nc2ccc(-c3cn[nH]c3)cc12 (stereo not drawn)	i	i	i	i
CCOC(=O)N1CCc2c(sc(NC(=O)c3ccccc3)c2C#N)C1	i	51	i	i
COc1ccc2c(=O)c(-c3cscn3)coc2c1	i	44	i	i
COc1ccc(CCNc2cc(-c3ccccc3)ncn2)cc1	i	i	1.9	i
O=C(CSc1cccc[n+]1[O-])N1CCC(Cc2ccccc2)CC1	i	i	i	i
COc1ccc(OC)c(NS(=O)(=O)c2ccc(-c3ccccc3)cc2)c1	i	35	i	i
c1ccc(Nc2cc(Nc3nccc4ccccc34)ncn2)cc1	i	i	i	i
COc1ccc2c(c1)c(CC(=O)Nc1ccccn1)c(C)n2C(=O)c1ccc(Cl)cc1	i	37	i	i
Cn1cccc1/C=N/Nc1nc2ccccc2s1	i	i	i	i
CC[n+]1c(/C=C2\Sc3ccccc3N2CCO)ccc2cc(C)ccc21	i	53.5	i	i
CN1CCN(CCOc2cccc([N+](=O)[O-])c2)CC1	i	i	i	i
SMILES	GPR151 activ	TEAD-YAP block	FBW7 activator	MITF inh
Nc1ccc(Oc2cccc(Oc3ccc(N)cc3)c2)cc1	i	52	i	i
Clc1ccc(Cn2c3ccccc3c3nc4ccccc4nc32)c(Cl)c1	i	i	i	i
Nc1ccc2oc(-c3ccc(F)cc3Cl)nc2c1	i	37	i	i
CC(=O)c1ccc(NC(=O)CN2CCCc3ccccc32)cc1	i	i	i	i
Cc1n[nH]c(C)c1CCN(C)C(=O)CC1C(=O)NCCN1Cc1ccc2ccccc2c1 (stereo not drawn)	i	i	i	i
COc1ccc(C(=O)Nc2ccc(F)cc2F)cc1[N+](=O)[O-]	i	i	i	i
Cc1cccc(N(C)c2ccnc3c(-c4ccc(N)cc4)cnn23)c1	i	56	i	i
CC1(C)c2ccccc2N(CC(=O)NCc2ccccc2)C12C=Cc1cc([N+](=O)[O-])ccc1O2 (stereo not drawn)	i	i	i	i
C/C=C(\C)C(=O)N1CCC(C2(CCC(C)C)NC(=O)N(Cc3ccccn3)C2=O)CC1 (stereo not drawn)	i	i	i	i
COc1ccc(C2=CC(c3cccc(OC)c3)n3ncnc3N2)cc1 (stereo not drawn)	i	43	i	i
COc1ccc2nc(N3CC(C(=O)NCCc4c[nH]c5ccccc45)C3)sc2c1	i	i	i	i
O=C(Nc1ccc(Oc2cccnc2)cc1)C1CCN(Cc2cc(Cl)ccc2O)CC1	i	44	i	i
CCc1ccc2nc3sc(C(=O)NCc4ccco4)c(N)c3cc2c1	i	53	i	i
Cc1cccc(NC(=O)CSc2nc(C)cc(C)c2C#N)n1	i	81	i	i
CC1CCCCN1CCNC(=O)c1ccc(NC2=NC3CS(=O)(=O)CC3S2)cc1 (stereo not drawn)	i	i	i	i
NC(=O)c1ccc(-c2nc(Nc3ccc(N4CCOCC4)cc3)c3ncn(Cc4ccc(C(F)(F)F)cc4)c3n2)cc1	i	i	i	i
O=[N+]([O-])c1cc(CN2CCN(c3ccccc3)CC2)c(O)c2ncccc12	i	47.7	i	61.3
O=C(Nc1ccc(Cl)c(Cl)c1)c1ccc(F)c(S(=O)(=O)N2CCCc3ccccc32)c1	i	49	i	i
CC(C)(C)C(=O)Nc1ncccc1C(O)c1ccccc1 (stereo not drawn)	i	i	i	i
NC(=O)c1ccsc1NC(=O)CSc1nnc(-c2ccccc2)n1-c1ccccc1	i	45	i	i
O=C(O)c1cc2c3c(c1)C1C=CCC1CN3CC1CC=CC21 (stereo not drawn)	i	i	i	75.9
O=C(Cn1cc2c(n1)CCCC2)NC1CC1	i	i	i	i
[O-][n+]1onc2cc(Br)cnc21	i	i	i	61
Cc1c(CNCCc2ccco2)c(C(=O)O)c(C)n1Cc1ccc(F)cc1Cl	i	i	i	i
COc1cc(COc2cccc3ccc(N4CCN(C(=O)c5ccco5)CC4)nc23)cc(OC)c1	i	35.4	i	i
SMILES	GPR151 activ	TEAD-YAP block	FBW7 activator	MITF inh
CCN(CC)c1ccc(/C=N/NC(=O)Cn2cnc3c(=O)n(C)c(=O)n(C)c32)cc1	i	i	i	i
FC(F)(F)c1ccc(Cn2cnc3c(Nc4ccc(N5CCOCC5)cc4)nc(-c4ccc(N5CCOCC5)nc4)nc32)cc1	i	i	i	i
COC(=O)c1ccc2c(=O)n3nc(Nc4cccc(C)c4)sc3nc2c1	i	i	i	i
O=C(Nc1nc2ccccc2s1)c1ccccc1	i	32	i	i
O=C1NC(=Nc2ccccc2)S/C1=C/c1ccccc1	i	i	i	i
COc1ccccc1-c1nnc(Nc2nc3c(OC)cccc3s2)o1	i	53.4	i	i
Cn1nnnc1Sc1nc(CN2CCOCC2)nc2scc(-c3cccs3)c12	i	61	i	i
CC(=O)N1CCN=C1SCc1cccc([N+](=O)[O-])c1	i	i	i	i
N#CC1=C(N)Oc2cc3ccccc3cc2C1c1cccs1 (stereo not drawn)	i	44	i	i
CCOC(=O)c1ccc(NC(=O)CN2C(=O)C3C4C=CC(C4)C3C2=O)cc1 (stereo not drawn)	i	i	i	i
FC(F)(F)c1cc(Cn2c3ccccc3c3nc4ccccc4nc32)cc(C(F)(F)F)c1	i	i	2.4	i
Cc1cc(O)cc(O)c1/C=N/NC(=O)c1cc(-c2ccccc2)n[nH]1	i	33	i	i
CCC(=O)NNC(=O)C(C)Oc1ccc(Cl)cc1Cl (stereo not drawn)	i	i	i	i
COc1ccc(OC)c(NC(=O)C2CCCC2)c1	i	i	25	i
Fc1ccc(-c2cc(-c3nc(-c4ccncc4)no3)c3ccccc3n2)cc1	i	i	i	i
CCOC(=O)c1cc[n+](CC(=O)c2cccc([N+](=O)[O-])c2)cc1	i	i	i	i

Compound activity from PubChem.
